According to PubChem BioAssay:
For part of these data: Measured potencies and affinities stand elsewhere. Activity calls are given as the source filed them. Unless noted, the rule behind the calls is not given here.

Tests used:
[1] = antimalarial activity against Dd2 strain (AID 2302;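 active = growth inhibition above 50% at the single 2 µM test dose, taken to imply half-maximal potency below 2 µM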;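 note: 0% = DMSO untreated growth and 100% = chloroquine plus artemisinin killed control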); conditions: P. falciparum Dd2 in RBCs, LDH growth readout, 72 h; at 2 µM; hits give high values
[2] = HepG2 cytotoxicity, primary screen, cytotoxicity control for P. falciparum antimalarial project, cell-based, ATP luminescence (AID 2303;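 active = inhibition above 50%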;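 note: 0% = DMSO wells and 100% = digitonin-killed cells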); conditions: HepG2 viability, 24-48 h, at 10 µM, hits give high values
[3] = target: L-lactate dehydrogenase (Plasmodium falciparum (isolate CDC / Honduras)) (UniProt Q27743); assay: PfLDH activity inhibition – cell lysate, 3D7 strain, counter-screen for P. falciparum growth inhibition project (AID 2304);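 note: 0% = vehicle and 100% = reference inhibitor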; conditions: P. falciparum 3D7 crude extract, LDH APAD/NBT absorbance; at 2 µM; hits give high values
Chain of L-lactate dehydrogenase (Plasmodium falciparum (isolate CDC / Honduras)) (Q27743 whole entry, looked up): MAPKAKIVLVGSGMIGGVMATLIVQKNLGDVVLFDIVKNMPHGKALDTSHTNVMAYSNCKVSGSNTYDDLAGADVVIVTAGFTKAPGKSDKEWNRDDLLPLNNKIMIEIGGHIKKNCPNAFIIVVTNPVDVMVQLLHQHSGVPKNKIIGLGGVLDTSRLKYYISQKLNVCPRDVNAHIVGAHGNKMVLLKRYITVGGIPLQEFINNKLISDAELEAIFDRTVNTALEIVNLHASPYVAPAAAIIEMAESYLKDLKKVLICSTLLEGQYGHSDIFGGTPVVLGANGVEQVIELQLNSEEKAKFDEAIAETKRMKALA

[4] = inhibition of 3D7 malaria parasite growth – strain 3D7 (AID 2306);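 note: 0% = DMSO wells and 100% = chloroquine plus artemisinin control wells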; conditions: P. falciparum 3D7 erythrocytic growth, LDH absorbance, 72 h; at 2 µM; hits give high values
[5] = target: Calcium-dependent protein kinase 1 (Plasmodium falciparum (isolate 3D7)) (UniProt P62344); assay: PfCDPK1 kinase inhibitors, biochemical, TCAMS library (AID 1159585; cut-off not given, nearly all actives have IC50 up to about 0.98 µM;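 note: inhibitors leave more ATP so luminescence rises with inhibition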); conditions: recombinant PfCDPK1, Kinase-Glo ATP depletion luminescence
Chain of Calcium-dependent protein kinase 1 (Plasmodium falciparum (isolate 3D7)) (P62344 whole entry, looked up): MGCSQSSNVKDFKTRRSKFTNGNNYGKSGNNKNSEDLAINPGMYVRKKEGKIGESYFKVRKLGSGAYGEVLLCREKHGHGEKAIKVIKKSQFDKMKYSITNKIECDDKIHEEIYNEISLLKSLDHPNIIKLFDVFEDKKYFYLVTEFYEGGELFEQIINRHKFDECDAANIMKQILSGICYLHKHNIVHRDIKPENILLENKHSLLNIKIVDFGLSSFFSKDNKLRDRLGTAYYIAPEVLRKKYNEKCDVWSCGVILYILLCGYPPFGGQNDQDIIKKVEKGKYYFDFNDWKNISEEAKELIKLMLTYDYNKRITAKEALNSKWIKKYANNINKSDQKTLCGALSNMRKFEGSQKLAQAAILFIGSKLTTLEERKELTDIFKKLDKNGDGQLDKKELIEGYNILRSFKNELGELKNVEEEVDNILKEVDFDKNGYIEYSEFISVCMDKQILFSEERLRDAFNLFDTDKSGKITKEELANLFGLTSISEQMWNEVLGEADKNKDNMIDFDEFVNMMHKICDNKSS

[6] = target: Plasmodium falciparum protein kinase 6 (PK6, PF3D7_1337100) (UniProt Q8IDW1); assay: PfPK6 kinase inhibitors, biochemical, TCAMS library (AID 1159586); conditions: recombinant PfPK6, Kinase-Glo ATP depletion luminescence
Chain of Plasmodium falciparum protein kinase 6 (PK6, PF3D7_1337100) (Q8IDW1 1-305): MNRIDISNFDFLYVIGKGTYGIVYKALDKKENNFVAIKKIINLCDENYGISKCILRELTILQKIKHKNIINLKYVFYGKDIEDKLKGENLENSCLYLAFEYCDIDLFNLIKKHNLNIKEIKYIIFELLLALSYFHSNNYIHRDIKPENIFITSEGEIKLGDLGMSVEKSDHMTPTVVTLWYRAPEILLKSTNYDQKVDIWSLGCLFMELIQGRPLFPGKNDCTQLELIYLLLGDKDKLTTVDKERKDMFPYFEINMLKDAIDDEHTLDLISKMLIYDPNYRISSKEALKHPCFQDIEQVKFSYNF

[7] = target: Protein kinase 7 (PK7), Plasmodium falciparum 3D7 (PF3D7_0213400) (UniProt Q7YTF7); assay: inhibition of Plasmodium PK7 catalytic activity – biochemical, TCAMS antimalarial set, Kinase-Glo luminescence (AID 1159587); conditions: recombinant PfPK7, Kinase-Glo ATP depletion luminescence
Chain of Protein kinase 7 (PK7), Plasmodium falciparum 3D7 (PF3D7_0213400) (Q7YTF7 1-343): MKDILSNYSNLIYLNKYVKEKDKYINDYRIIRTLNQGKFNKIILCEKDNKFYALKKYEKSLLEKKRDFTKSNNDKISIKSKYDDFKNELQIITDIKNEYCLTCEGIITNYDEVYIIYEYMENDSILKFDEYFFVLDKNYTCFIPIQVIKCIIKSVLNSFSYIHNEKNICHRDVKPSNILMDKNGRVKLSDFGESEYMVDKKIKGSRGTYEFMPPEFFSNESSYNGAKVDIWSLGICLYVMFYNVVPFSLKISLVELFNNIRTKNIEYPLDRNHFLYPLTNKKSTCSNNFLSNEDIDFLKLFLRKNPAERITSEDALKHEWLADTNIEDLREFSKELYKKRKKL

[8] = target: Calcium-dependent protein kinase 4 (Plasmodium falciparum (isolate 3D7)) (UniProt Q8IBS5); assay: PfCDPK4 kinase inhibitors, biochemical, TCAMS library (AID 1159588; cut-off not given, nearly all actives have IC50 up to about 0.91 µM); conditions: recombinant PfCDPK4, Kinase-Glo ATP depletion luminescence
Chain of Calcium-dependent protein kinase 4 (Plasmodium falciparum (isolate 3D7)) (Q8IBS5 whole entry, looked up): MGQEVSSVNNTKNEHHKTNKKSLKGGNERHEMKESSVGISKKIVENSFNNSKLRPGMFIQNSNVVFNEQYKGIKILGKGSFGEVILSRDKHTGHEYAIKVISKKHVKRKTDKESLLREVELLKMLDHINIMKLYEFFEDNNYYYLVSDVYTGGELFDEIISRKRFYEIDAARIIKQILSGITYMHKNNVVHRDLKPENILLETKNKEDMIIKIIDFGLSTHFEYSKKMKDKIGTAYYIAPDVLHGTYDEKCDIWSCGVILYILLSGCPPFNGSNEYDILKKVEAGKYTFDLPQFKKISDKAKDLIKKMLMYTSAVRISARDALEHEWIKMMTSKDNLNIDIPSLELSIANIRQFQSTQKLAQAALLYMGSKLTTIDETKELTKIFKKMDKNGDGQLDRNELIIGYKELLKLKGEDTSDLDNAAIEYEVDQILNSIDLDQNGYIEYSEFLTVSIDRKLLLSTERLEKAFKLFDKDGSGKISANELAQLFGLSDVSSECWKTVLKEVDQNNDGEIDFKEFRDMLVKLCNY

CN(c1ccc(C(=O)N[C@@H](CCC(=O)O)C(=O)O)cc1)S(=O)(=O)c1ccc2nc(N)[nH]c(=O)c2c1
active: growth inhibition [4] 97%
inactive: growth inhibition [1] 3% | inhibition [2] 16% | inhibition [3] 2% | outcome [5] | outcome [6] | outcome [7] | outcome [8]

Cc1noc(-c2cccs2)c1C(=O)NCCc1cccc(Cl)c1
active: growth inhibition [1] 95% | growth inhibition [4] 97%
inactive: inhibition [2] -17% | inhibition [3] 0% | outcome [5] | outcome [6] | outcome [7] | outcome [8]

O=C(N[C@@H](Cc1ccccc1)C(=O)NCc1cccc(C(F)(F)F)c1)c1ccc(O)c(-c2ccc(Cl)c(Cl)c2)c1
inactive: inhibition [2] -13% | inhibition [3] -1% | outcome [5] | outcome [6] | outcome [7] | outcome [8]
active: growth inhibition [1] 97% | growth inhibition [4] 96%
